These results are taken from PubChem BioAssay AID504406 (Broad Institute, 2011).

Among all 320,000 compounds or so, about 190 (0.059%) were called active. No stated cut-off is given here; in the data, active means inhibition above about 10% (passing the limit was not always enough); inconclusive means no clear call, values can overlap the other calls. Shown is part of a subset that was picked to be rich in actives.

Chain of UDP-galactopyranose mutase (Mycobacterium tuberculosis (strain ATCC 25618 / H37Rv)) (P9WIQ1 whole entry, looked up): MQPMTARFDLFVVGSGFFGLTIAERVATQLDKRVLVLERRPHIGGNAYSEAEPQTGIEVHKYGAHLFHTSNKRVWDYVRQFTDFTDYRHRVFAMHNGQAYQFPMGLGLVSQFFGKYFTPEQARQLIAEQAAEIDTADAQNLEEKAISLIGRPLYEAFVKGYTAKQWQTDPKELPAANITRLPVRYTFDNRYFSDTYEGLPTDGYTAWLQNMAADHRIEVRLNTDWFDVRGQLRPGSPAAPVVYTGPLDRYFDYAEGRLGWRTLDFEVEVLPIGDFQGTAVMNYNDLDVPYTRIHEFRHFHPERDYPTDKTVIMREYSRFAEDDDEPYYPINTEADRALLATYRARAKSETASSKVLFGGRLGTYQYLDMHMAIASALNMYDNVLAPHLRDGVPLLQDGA

This assay addresses UDP-galactopyranose mutase (Mycobacterium tuberculosis (strain ATCC 25618 / H37Rv)) (UniProt P9WIQ1). Kind of assay: M. tuberculosis UGM enzyme inhibitors, primary screen, biochemical, fluorescence polarization, single point (AID 504406). Particulars: purified UGM, fluorescence polarization probe displacement; at 10 µM; stronger effect = higher value.
`CCCCN(C(=O)CCNC(=O)NC12CC3CC(CC(C3)C1)C2)c1c(N)n(CCCC)c(=O)[nH]c1=O`: the inhibition was 3.96% (inactive).
For `O=C(NCC#CCSc1nnc(-c2cccc3ccccc23)o1)c1cccs1`, the inhibition was 0.904% (inactive).
`O=C(Nc1ccc(F)c(Cl)c1)C1CCN(S(=O)(=O)c2cccnc2)CC1`: the inhibition is 0.143% (inactive).
With `Cn1c(=O)c2c(nc(OCc3cccnc3)n2Cc2ccccc2)n(C)c1=O`, the inhibition was 7.96% (inactive).
`CC(C(=O)O)N1C(=O)c2cccc3cccc1c23` (stereo unspecified): the inhibition was 3.93% (inactive).
As to `Oc1ccc2ccc3cccc[n+]3c2c1`, the inhibition is 45.7% (active).
In the case of `Nc1ccc2nc3c(=O)[nH]c(=S)[nH]c3nc2c1`, the inhibition was 15.2% (active).
With `CCOC(=O)N1CCC(Nc2c(NCCCN3CCN(CC)CC3)c(=O)c2=O)CC1`, the inhibition is -1.72% (inactive).
As for `O=C(CCCN1CCc2[nH]c3ccc(F)cc3c2C1)c1ccc(F)cc1`, the inhibition was -0.464% (inactive).
Consider `CCCn1c2ccccc2c2cnn(CC(=O)NCCCN3CCCCC3CC)c(=O)c21` (stereo unspecified), for which the inhibition is -1.26% (inactive).
`COc1cc(S(=O)(=O)N(Cc2cccs2)C2CC2)ccc1-n1cnnn1`: the inhibition was -0.867% (inactive).
With `COc1cccc(-c2ccc3c(c2)S(=O)(=O)c2cccc(C(=O)O)c2C3=O)c1OC`, the inhibition was -0.479% (inactive).
With `O=C(c1ccco1)N1CCN(C(=O)C2CCCN(S(=O)(=O)c3cccc4nsnc34)C2)CC1` (stereo unspecified), the inhibition was 1.18% (inactive).
On to `COc1ccc(OC)c(CCNC(=O)CCn2ccc3cc(S(=O)(=O)N4CCCC4)ccc32)c1`, for which the inhibition is -0.0435% (inactive).
`Cc1ccc(NS(=O)(=O)c2ccc(F)cc2)nc1`: the inhibition was -0.636% (inactive).
On to `CCc1ccc2c(c1)C1(NN=C(c3ccccc3)S1)C(=O)N2` (stereo unspecified), for which the inhibition is 1.69% (inactive).
On to `CC(=O)Nc1ccc(S(=O)(=O)NC(C)C(=O)OCCOc2ccc(F)cc2)cc1` (stereo unspecified), for which the inhibition is -1.41% (inactive).
With `CC(C)N1C(=S)SC(C)(C)C1n1oc(=O)n(-c2ccc(Cl)c(Cl)c2)c1=O` (stereo unspecified) the figure was -0.52% (inactive).
For the molecule `O=C1CCC(C(=O)N2CCN(c3ccccc3Cl)CC2)CN1CC1CCCCC1` (stereo unspecified), the inhibition is 0.849% (inactive).
For the molecule `CCN(CC)S(=O)(=O)c1ccc(N2CCCC2)c(NS(=O)(=O)c2cccs2)c1`, the inhibition is -0.858% (inactive).
For `O=C(NCc1nnc(SCC(=O)N2CCCc3ccccc32)o1)c1ccccc1F` the value was -0.239% (inactive).
As to `Cc1ccc(C2(c3ccc(C)cc3)NC(=O)N(Cc3c(C)noc3C)C2=O)cc1`, the inhibition was 2.04% (inactive).
Turning to `CCOC(=O)c1cc2c(ccn2C)n1CC(=O)N1CCC(C)CC1`, the inhibition was -2.05% (inactive).
Take `COc1ccc(NC(=O)CN(Cc2ccccc2)S(C)(=O)=O)cc1OC`: the inhibition was -0.501% (inactive).
For `O=C(COC(=O)CCCSc1nc2ccccc2[nH]1)Nc1ccc(Oc2ccccc2)cc1` the value was -1.64% (inactive); for `CCN(Cc1ccncc1)C(=O)CCc1ccccc1`, -1.33% (inactive).
Take `Cn1c(CC2Sc3ccccc3NC2=O)nnc1SCC(=O)c1ccc(Cl)cc1` (stereo unspecified): the inhibition was 1.26% (inactive).
Consider `O=C(CC1CCCCC1)Nc1c2c(nn1-c1ccc(F)cc1)CS(=O)(=O)C2`, for which the inhibition is -1.58% (inactive).
For `COc1ccc(OC)c(C2N(c3ccccn3)C(=O)C3CCCN32)c1` (stereo unspecified) the value was -1.67% (inactive); for `COc1ccc(N2CCN(S(=O)(=O)CCNC(=O)C34CC5CC(CC(C5)C3)C4)CC2)cc1`, -0.995% (inactive).
`CC(C)(C)C1CCC(C(=O)NCC(c2cccs2)N2CCOCC2)CC1` (stereo unspecified): the inhibition was 0.328% (inactive).
Turning to `CSCCC(NS(=O)(=O)c1ccc2c(c1)oc(=O)n2C)C(=O)NCc1ccccc1` (stereo unspecified), the inhibition was 7.62% (inactive).
In the case of `COc1ccc(CNC(=O)C(=O)NCC2OCCN2C(=O)c2ccc(OC)cc2)cc1` (stereo unspecified), the inhibition was -1.77% (inactive).
For the molecule `CC(=O)Nc1ccc(NC(=O)C2CCCN2S(=O)(=O)c2cccc(C(F)(F)F)c2)cc1` (stereo unspecified), the inhibition is -2.31% (inactive).
Consider `O=C(c1ccc(Cl)c(S(=O)(=O)N2CCCCCC2)c1)N1CCN(c2ccc(O)cc2)CC1`, for which the inhibition was 0.826% (inactive).
For `O=C(Cc1ccccc1F)NC1CCSc2ccccc21` (stereo unspecified) the value was 1.04% (inactive); for `N#Cc1c(N)nc2c3c(sc(=N)c2c1N)NC(=O)CC3c1ccccc1Cl` (stereo unspecified), 2.45% (inactive); for `COc1c(C(=O)N2CCCC2)ccc2ccccc12`, -0.901% (inactive).
As for `COc1cccc(NC(=O)Cn2c3ccccc3c3nc4n(c(=O)c32)CCS4)c1`, the inhibition was 0.23% (inactive).
Regarding `COc1ccc(S(=O)(=O)N2CCN(C(=O)c3cc(C)oc3C)CC2)cc1`, the inhibition was -0.865% (inactive).
With `Cc1ccc(C(O)P(=O)(OC(C)C)c2ccc(N(C)C)cc2)cc1` (stereo unspecified) the figure was -1.46% (inactive); with `COc1cccc2cc(/C(C)=N/NC(=O)c3ccco3)oc12`, 1.34% (inactive).
Take `CC(C)N(C(=O)Cn1cc(SCC(=O)N2CCCC2)c2ccccc21)C(C)C`: the inhibition was 0.81% (inactive).
In the case of `Cc1ccc(NC(=O)Cc2nnc(SCC(=O)Nc3nncs3)n2C)cc1`, the inhibition is 1.58% (inactive).
`Cc1nn(C)cc1N1C(=O)c2cccc3c(N)ccc(c23)C1=O`: the inhibition is 31.9% (active).
With `CCN1C(=NCc2ccc(OC)cc2)N[C@@H](CCc2ccccc2)[C@H](C(=O)NCc2ccc(OC)cc2)[C@H]1C`, the inhibition is 0.311% (inactive).
Consider `CCOc1ccccc1-n1c(SCC(=O)N2CCCC2)nnc1-c1ccoc1C`, for which the inhibition is 0.65% (inactive).
With `CC(C)CCNc1nc(N2CCCC2)c2c(c1C#N)CCN(C)C2` the figure was 3.98% (inactive).
Turning to `Cc1ccc(C(=O)CSc2nc3ccccc3c(=O)n2N)o1`, the inhibition is -2.34% (inactive).
Take `O=c1c2cc(-c3ccccc3)sc2nc2n1N=C(c1cccs1)CS2`: the inhibition is 0.0849% (inactive).
For `Cc1cc(C(=O)OCC(=O)Nc2ccc(F)c(F)c2)c(C)o1` the value was -0.0838% (inactive); for `CCN1CC=C2C(C#N)=C(N)C(C#N)(C#N)[C@H](c3ccoc3)[C@H]2C1`, 13.1% (active); for `COc1cc(NC(=O)C2=C(C)OCCS2)c(Cl)cc1C(=O)NCCN1CCN(C)CC1`, -0.476% (inactive).
With `Oc1ccc(-c2onc3ccc(Cl)cc23)cc1` the figure was -1.19% (inactive); with `O=C(Cc1cccs1)NCc1cccc(C(F)(F)F)c1`, 0.316% (inactive).
In the case of `O=c1c2ccccc2cnn1Cc1n[nH]c(=S)n1-c1ccccc1F`, the inhibition was -0.397% (inactive).
As for `C(=C\c1ccccc1)/CSc1nnc(-c2cccnc2)n1Cc1ccco1`, the inhibition was 1.26% (inactive).
With `O=C(CN1C(=O)COc2ccc(Cl)cc21)N1CCOCC1` the figure was -2.04% (inactive); with `S=C(NCCc1ccccc1)N1CCn2cccc2C1c1ccncc1` (stereo unspecified), 0.92% (inactive).
Regarding `O=[N+]([O-])c1cc(S(=O)(=O)Nc2cccc(Cl)c2)ccc1N=Nc1c(O)[nH]c2ccccc12`, the inhibition was 3.07% (inactive).
As for `CCn1c(SCC(=O)Nc2sc(C)c(C)c2C#N)nnc1C1CC1`, the inhibition was 2.46% (inactive).
Consider `O=C(CC1Oc2ccccc2NC1=O)NCCCN1CCN(Cc2ccccc2)CC1` (stereo unspecified), for which the inhibition is -0.871% (inactive).
For the molecule `CCOC(=O)c1ccc(NC(=S)N2CCN(c3ccccn3)CC2)cc1`, the inhibition is 0.665% (inactive).
As to `CC(OC(=O)c1ccc2noc(-c3ccccc3)c2c1)C(N)=O` (stereo unspecified), the inhibition is 1.01% (inactive).
With `CCCCn1c(-c2cccc(C)c2)nc2cc3[nH]c(=O)c(C(C)C)nc3cc21` the figure was -1.53% (inactive); with `Cc1c(Cl)cccc1NC(=O)CCC(=O)N/N=C/c1ccco1`, 2.71% (inactive); with `COC(=O)C[n+]1cccc2ccccc21`, 13.9% (active).
For `COc1ccc(-c2cc(C(=O)N3CCN(c4ccc(F)cc4)CC3)no2)cc1` the value was 0.979% (inactive).
For `CC(=O)c1nn(-c2cccc(Br)c2)cc1C(=O)c1cccc2ccccc12` the value was 2.24% (inactive).
Take `CC(C)(C)c1cc[n+](-c2[nH]c(=O)sc2/C=N/N=C(\[O-])c2ccccc2)cc1`: the inhibition is 0.838% (inactive).
Consider `CCN(CC(=O)Nc1cccc(S(N)(=O)=O)c1)Cc1nc2ccccc2c(=O)[nH]1`, for which the inhibition was 0.435% (inactive).
On to `Cc1nc(NCc2ccccc2)c(C(N)=O)c2c1COC(C)(C)C2`, for which the inhibition is -0.415% (inactive).
With `Clc1ccc(-c2cc(COc3ccccc3)no2)cc1Cl` the figure was 2.39% (inactive); with `COc1ccc([N+](=O)[O-])cc1NC(=O)c1ccc(N(Cc2ccccc2C)S(C)(=O)=O)cc1`, 0.0791% (inactive); with `Cc1noc(C)c1S(=O)(=O)Nc1ccc(C(=O)O)cc1`, -2.83% (inactive).
Regarding `CCc1c(C)[nH]c(=S)c(C#N)c1C`, the inhibition was 1.29% (inactive).
For the molecule `Nc1ncc(CN2CCCC(C(=O)Nc3ccc(-c4ccco4)cc3)C2)cn1` (stereo unspecified), the inhibition was -0.194% (inactive).
Turning to `CCN(C(=O)COC(=O)CCC(=O)c1cccs1)C1CCCCC1`, the inhibition is 0.798% (inactive).
Regarding `O=C(O)CCS(=O)(=O)c1ccc(-c2ccccc2)cc1`, the inhibition was 0.58% (inactive).
For `CC(CCc1ccccc1)NCC(O)c1cccc([N+](=O)[O-])c1` (stereo unspecified), the inhibition was -0.221% (inactive).
For `N#CC1=C(N)C(C#N)(C#N)[C@H](c2ccsc2)[C@H]2COCC=C12` the value was 0.548% (inactive); for `CN1C(=O)c2cccc3c(N)ccc(c23)C1=O`, 24.4% (active).
Regarding `COc1ccccc1/C=C/C(=O)OCC(=O)NC1CCCCCC1`, the inhibition was -0.893% (inactive).
With `CCOCCN(C=O)c1cccc(OC)c1` the figure was -2.42% (inactive); with `CCCCN(CC)CCNC(=O)CCNC(=O)Cn1ccc2ccccc2c1=O`, 0.375% (inactive); with `COc1ccccc1CCC(=O)OCC(=O)N1CCN(S(=O)(=O)c2ccc(C)cc2C)CC1`, 2.52% (inactive).
In the case of `COc1ccc2[nH]c(C)c(CCN(Cc3cccs3)C(=S)Nc3ccccc3OC)c2c1`, the inhibition was 12.8% (active).
For the molecule `Cc1cc(C)n(CCC(=O)N2CCN(S(=O)(=O)c3ccc(C)c(C)c3)CC2)n1`, the inhibition is -2.44% (inactive).
For `COc1ccc(N2CCN(S(=O)(=O)c3cc(Br)cnc3N)CC2)cc1` the value was 1.41% (inactive); for `CCCCCCCCc1c(O)nc(-n2[nH]c(C)c(CCO)c2=O)[nH]c1=O`, 2.37% (inactive).
Consider `NS(=O)(=O)c1ccc(NC(=O)COC(=O)C2(c3ccc(F)cc3)CCCC2)cc1`, for which the inhibition was -2.39% (inactive).
